# Source: PubChem BioAssay (several laboratories)
# Only some compounds are listed: those with a hit (about 22% of all), similar ones and a draw of the others.
# E-sel TNF inh: TNF alpha driven E-selectin expression inhibition | AID 1246 | HUVEC TNFa-induced E-selectin immunofluorescence, high content | hit rate 0.71% among 120,000 | inhibition, % at 2 µM;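 active = inhibition above the batch mean plus 3 SD, and confirmed as a hit on visual image review, cut at about 43% in these data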
# CYP2C9 act: activators of human CYP2C9 | activation factor at 5 µM | AID 1024 | recombinant CYP2C9, luciferin-H conversion, luminescence; active compounds read high; factor 1 = untreated enzyme, 0 = blocked | hit rate 1.4% among 96,000 | P11712;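 active = activation factor of 2 or more for CYP2C9 at a 5 µM dose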
# CYP2C19 inh: human CYP2C19 inhibition; CYP2C19 Supersomes, luciferin-H EGE luminescence, 30 min; hit rate 21% among 96,000; inhibition, % at 5 µM; P33261;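 active = CYP2C19 inhibition above a set limit at 5 µM in the primary screen, cut at about 50% in these data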
# Target sequence (P33261 whole entry, looked up): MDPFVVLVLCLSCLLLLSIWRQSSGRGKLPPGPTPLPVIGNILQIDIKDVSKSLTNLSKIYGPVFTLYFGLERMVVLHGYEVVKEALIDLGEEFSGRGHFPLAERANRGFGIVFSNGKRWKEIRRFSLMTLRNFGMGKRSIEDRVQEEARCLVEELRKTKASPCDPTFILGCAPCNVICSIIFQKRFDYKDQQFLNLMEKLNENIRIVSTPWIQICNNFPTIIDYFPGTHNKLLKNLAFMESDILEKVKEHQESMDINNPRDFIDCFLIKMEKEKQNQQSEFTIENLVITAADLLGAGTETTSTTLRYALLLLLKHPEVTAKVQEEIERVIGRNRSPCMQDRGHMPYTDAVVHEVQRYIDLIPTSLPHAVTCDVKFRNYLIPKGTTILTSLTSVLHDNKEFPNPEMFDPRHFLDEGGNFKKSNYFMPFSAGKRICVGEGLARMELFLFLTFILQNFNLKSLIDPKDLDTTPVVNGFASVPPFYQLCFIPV
# cytoskel mod: alters cytoskeleton assembly in HUVEC cells. HUVEC TNFa F-actin phalloidin imaging, high content. inhibition, % at 2 µM. hit rate 0.18% among 91,000. AID 836;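 active = inhibition above the batch mean plus 3 SD and confirmed as a hit by visual image inspection, cut at about 30% in these data, passing the limit was not always enough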
# CYP2C9 inh: blocks human cytochrome P450 2C9 | hit rate 20% among 96,000 | P11712 | CYP2C9 Supersomes, luciferin-H conversion, luminescence | AID 777 | inhibition, % at 5 µM;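 active = blocking of liver enzyme CYP2C9 beyond about 50% at 5 µM, limit read from the data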
# CYP2C19 activ: activators of human cytochrome P450 2C19; recombinant CYP2C19, luciferin-H EGE luminescence; active compounds read high; 0 = fully inhibited enzyme, 1 = untreated enzyme; activation factor at 5 µM; 96,000 tested, under 10 active; AID 1025;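 active = activation factor of at least 2 at 5 µM in the primary screen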
# A number is an active result; i = inactive; nt = not tested or not shown.
SMILES,E-sel TNF inh,CYP2C9 act,CYP2C19 inh,cytoskel mod,CYP2C9 inh,CYP2C19 activ
COc1ccc(C)cc1S(=O)(=O)N1CCCCC1,i,nt,nt,i,nt,nt
CCCOc1ccc(C(=O)C(CN2CCCC2)c2ccccc2)cc1 (stereo not drawn),i,nt,nt,nt,nt,nt
Cc1ccc2c(c1)N(CC(=O)N(Cc1ccc3c(c1)OCO3)CC1CCCO1)C(=O)C(C)O2 (stereo not drawn),i,i,i,i,i,i
CCOC(=O)C1=C(c2ccccc2)N=C2SCC(=O)N2C1c1cccc(OC)c1 (stereo not drawn),i,i,87,i,54,i
NC(=O)CSc1nnc(CNc2cccc(Cl)c2)n1CCc1ccccc1,i,i,i,i,i,i
O=C(Cc1cccs1)N1CCN(c2nc(-c3ccc(Cl)cc3)cs2)CC1,i,i,65,i,91,i
CC(C)(C)c1ccc(C(=O)N/C(=C\c2cccs2)C(=O)NCc2ccco2)cc1,i,i,i,i,56.5,i
CCCCC(=O)Nc1ccc2oc(-c3ccncc3)nc2c1,i,i,58,i,63,i
CCCC1=NCCn2cccc21,i,i,i,i,i,i
NC(=O)Nc1ccc2c(c1)OCCO2,nt,i,i,i,i,i
CCOC(=O)c1sc(NS(=O)(=O)c2ccccc2Cl)nc1C,i,i,51.6,nt,96.4,i
CCCN=C(Nc1ccc(Cl)cc1)c1cccnc1,nt,i,53.5,i,i,i
COc1ccc(OCC(=O)O/N=C(\N)Cc2ccc(Cl)cc2Cl)cc1,i,i,i,nt,i,i
O=C(CSc1ncc(-c2ccccc2)n1CC1CCCO1)N1CCCCC1 (stereo not drawn),nt,i,58,nt,i,i
Cc1ccccc1-c1ccc(Nc2ccc(N3CCOCC3)cc2)nn1,nt,i,i,i,58.2,i
COc1cc(OC)cc(C(=O)N2CCN(c3ncccn3)CC2)c1,nt,i,i,nt,i,i
CC(C)NC(=O)c1onc(CSc2ccc(C(C)C)cc2)c1C(=O)O,i,i,i,i,91,i
CCOC(=O)C1=C(C)NC(C)=C(C(=O)OCC)C1C(=O)OCC(=O)N1CCCCC1CC (stereo not drawn),i,i,62,i,67,i
Cc1cc(N2CCC(C(=O)NCC3CC3)CC2)nc(-c2ccccc2)n1,i,i,73,i,62,i
O=C1CCCC2=C1C(c1ccncc1)c1c(nc(SCc3ccccc3)[nH]c1=O)N2 (stereo not drawn),i,i,87,i,90,i
Clc1ccccc1C1CC(c2ccccc2)Nc2ncnn21 (stereo not drawn),nt,i,i,i,i,i
Cc1ccc(C(=O)C2OC(=O)C(C)(C)C(=O)C2(C)C)cc1 (stereo not drawn),i,i,i,i,i,i
CCCCNC(=O)c1ccccc1NC(=O)CN(c1ccccc1)S(=O)(=O)N(C)C,i,nt,nt,nt,nt,nt
COc1cc(C)c(C(C)C)cc1S(=O)(=O)NCCCn1ccnc1,i,i,99.9,i,99.0,i
CC(=O)N1CCc2cc(S(=O)(=O)Nc3cccc(C(F)(F)F)c3)ccc21,i,i,95,i,71,i
SMILES,E-sel TNF inh,CYP2C9 act,CYP2C19 inh,cytoskel mod,CYP2C9 inh,CYP2C19 activ
CCN=C1Sc2nc3ccc(OCC)cc3cc2CN1CCOC,i,i,91,i,96,i
Cn1cnnc1SCC(=O)c1c(N)n(Cc2ccccc2)c(=O)n(C)c1=O,i,nt,nt,nt,nt,nt
O=C(COC(=O)C1CC(=O)N(Cc2ccco2)C1)c1ccc(OC(=O)c2ccccc2)cc1 (stereo not drawn),i,nt,nt,i,nt,nt
CC(=O)c1cccc(NC(=O)CN(c2ccccc2)S(C)(=O)=O)c1,i,i,i,nt,i,i
COc1ccc(CC(=O)Nc2cccc(-c3nnc(-c4cccc(C)c4)o3)c2)cc1OC,i,i,98.4,nt,88.3,i
CCCCCCc1cc2cc(-c3nnc(-c4cc(OC)c(OC)c(OC)c4)o3)c(=O)oc2cc1O,i,nt,nt,i,nt,nt
Cc1ccccc1N(CC(=O)Nc1ccc(F)cc1)S(C)(=O)=O,i,i,89,nt,i,i
Cc1noc(C)c1CSc1nnc2ccccn12,i,i,i,nt,i,i
C=CCOC(=O)CC(NC(=O)c1ccccc1)c1ccccc1 (stereo not drawn),i,i,95.7,i,93.6,i
O=C(Cn1ncc(Cl)c(Cl)c1=O)N1CCc2ccccc21,100,nt,nt,nt,nt,nt
COC(=O)c1ccc(C)c(NS(=O)(=O)c2ccc(OC)c(OC)c2)c1,i,i,82,i,58,i
Cc1ccccc1Nc1nc(N)nc(COC(=O)CC2CC3CCC2C3)n1 (stereo not drawn),i,nt,nt,nt,nt,nt
O=C(Cn1ncc(Cl)c(Cl)c1=O)N1CCOCC1,i,nt,nt,nt,nt,nt
